According to publication PMC5540273 (PLoS ONE, 2017):

Key:
Details in all cases: concentration: 1 μM, replicates: in singlicate; n = 1
TRPM6 = system: TRPM6
TSSK1B = system: TSSK1B
TSSK3 = system: TSSK3
TTK = system: TTK
TXK = system: TXK
[1] = system: TYK2(JH1domain-catalytic)
[2] = system: TYK2(JH2domain-pseudokinase)
TYRO3 = system: TYRO3
ULK1 = system: ULK1
ULK2 = system: ULK2
ULK3 = system: ULK3
VEGFR2 = system: T1, VEGFR2
T1 construct: gene KDR

VPS34 = system: T2, VPS34
T2 construct: gene PIK3C3

VRK2 = system: VRK2
WEE1 = system: WEE1
WEE2 = system: WEE2
WNK1 = system: WNK1
WNK2 = system: WNK2
WNK3 = system: WNK3
WNK4 = system: WNK4
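Also: KINOMEscan kinase panel screen.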

Row | Compound | %Inh (TRPM6) | %Inh (TSSK1B) | %Inh (TSSK3) | %Inh (TTK) | %Inh (TXK) | %Inh [1] | %Inh [2] | %Inh (TYRO3) | %Inh (ULK1) | %Inh (ULK2) | %Inh (ULK3) | %Inh (VEGFR2) | %Inh (VPS34) | %Inh (VRK2) | %Inh (WEE1) | %Inh (WEE2) | %Inh (WNK1) | %Inh (WNK2) | %Inh (WNK3) | %Inh (WNK4)
1 | CCc1ccc(-c2ccc3c(c2)-c2nn(C)cc2S(=O)(=O)N3C)cc1 | 0% | 0% | 0% | 0% | 0% | 0% | 0% | 0% | 0% | 0% | 0% | 0% | 0% | 14% | 21% | 0% | 6% | 0% | 0% | 0%
2 | CCn1c(-c2nonc2N)nc2ccccc21 [SB-693162/GW549034] | 0% | 0% | 0% | 29% | 12% | 0% | 25% | 0% | 40% | 31% | 20% | 40% | 2% | 0% | 0% | 0% | 0% | 39% | 0% | 6%
3 | O=C(Nc1n[nH]c2cc(-c3ccccc3F)ccc12)C1CC1 [SB-733371] | 0% | 0% | 0% | 0% | 12% | 0% | 0% | 0% | 2% | 8% | 33% | 4% | 0% | 0% | 5% | 0% | 0% | 0% | 0% | 6%
4 | COc1ccc(-c2cc3c(C)nc(N)nc3n([C@H]3CC[C@H](OCCO)CC3)c2=O)cn1 | 0% | 2% | 0% | 0% | 2% | 0% | 0% | 0% | 0% | 0% | 3% | 0% | 0% | 0% | 0% | 0% | 0% | 0% | 0% | 0%
5 | Fc1cccc(CSc2nnc(-c3ccc4c(c3)CCO4)o2)c1 | 0% | 0% | 2% | 2% | 0% | 4% | 12% | 0% | 0% | 9% | 11% | 0% | 13% | 5% | 0% | 16% | 0% | 14% | 0% | 0%
6 | COc1ccc(Nc2nccc(N3CCC(NS(=O)(=O)c4ccc(NC(C)=O)cc4)C3)n2)cc1 (stereo not shown) [GSK1379729] | 0% | 0% | 21% | 7% | 35% | 93.8% | 0% | 23% | 26% | 0% | 42% | 0% | 92.3% | 16% | 37% | 11% | 24% | 38% | 0% | 29%
7 | COc1cc(Nc2nccc(N3CCC(NC(=O)C4COc5ccccc5O4)C3)n2)cc(OC)c1OC (stereo not shown) [GSK1379761] | 0% | 0% | 9% | 13% | 10% | 81% | 29% | 0% | 8% | 0% | 69% | 0% | 16% | 41% | 10% | 0% | 1% | 19% | 46% | 50%
8 | CCCC(=O)Nc1n[nH]c2ncc(-c3cccc4ccccc34)cc12 [SB-642057] | 48% | 36% | 0% | 0% | 52% | 0% | 38% | 0% | 18% | 1% | 26% | 11% | 0% | 0% | 6% | 0% | 12% | 6% | 0% | 0%
9 | COc1cc2nccc(Nc3ccc(OCc4ccc(NC(C)=O)cc4)cc3)c2cc1OC.Cl [GW440135] | 3% | 0% | 26% | 0% | 6% | 9% | 5% | 0% | 0% | 0% | 13% | 96.2% | 0% | 35% | 29% | 12% | 2% | 16% | 39% | 0%
10 | CCC(=O)c1c(-c2ccccc2)c2cc(Cl)ccc2c(=O)n1Cc1cc(C(=O)NC2CC2)n(C)n1 | 0% | 0% | 0% | 15% | 24% | 8% | 1% | 0% | 0% | 6% | 2% | 0% | 20% | 0% | 0% | 0% | 0% | 0% | 0% | 22%
11 | COc1cccc(C2=C(Nc3cccc(C(=O)O)c3)C(=O)NC2=O)c1 [SB-390770] | 15% | 23% | 15% | 0% | 48% | 19% | 0% | 0% | 26% | 6% | 9% | 11% | 34% | 16% | 0% | 7% | 3% | 18% | 5% | 0%
